Screening data (PubChem BioAssay)
KDM5B inh – inhibitors of human KDM5B histone demethylase; Q9UGL1; KDM5B demethylase, FDH-coupled NADH fluorescence (FDH is formaldehyde dehydrogenase); Potency, µM (highest dose often 57.7 µM), hits mostly inhibitors; 220,000 compounds, 2.6% hits; active = well fitted inhibition curve with a large enough effect; note: nearly all actives have a fitted effect of over 70% in size
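Inhibition is measured as reduced NADH fluorescence generation from FDH coupling to formaldehyde release. Truncated KDM5BΔAP at 200 nM final acts on H3K4me3 peptide (12.5 µM in substrate mix) in pH 7.5 HEPES buffer with Tween-20, 30 min, room temperature.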
Each line names hits and unclear results; the compound was inactive in the other large screens. Many of the other results were omitted from the sample, so hits are more common in it than they were.

COC(=O)c1ccc(COC(=O)CSc2cnc3ccccc3n2)cc1	none
O=C(NNC(=S)NCc1cccs1)c1c[nH]c2ccccc12	none
CCN(CC)c1ccc2nnc(CCC(=O)N3CCOCC3)n2n1	none
COc1ccc(C(=O)NC2CCN(c3cc(-c4ccc(F)cc4)[nH]n3)CC2)c(OC)c1	none
COc1ccccc1/C=C/C(=O)N[C@@H]1C[C@H]2CC[C@@H]1C2	none
O=C1C(c2ccccc2F)N(C2CCCC2)C(=O)CN1C1CCCCCC1 (centres undefined)	none
Cc1nc(N(C)C)ncc1C(=O)N1CCN(c2ccccc2C#N)CC1	KDM5B inh 28µM
O=C(c1ccc2c(c1)OCO2)N1C[C@@H]2C[C@H](C1)c1ccc(-c3cccc(C(F)(F)F)c3)c(=O)n1C2	KDM5B inh 28µM
CSCCCNC(=S)NCC(C)(C)N1CCOCC1	none
CNS(=O)(=O)c1ccc(C(=O)N2CCCC2c2ccc3c(c2)OCCCO3)cc1 (centres undefined)	none
O=C(O)CNC(=O)Cn1ccc2ccc(OCc3ccccc3)cc21	none
Cc1ccc(CN(C(=O)c2ccc(F)cc2)c2ccccn2)o1	none
Cc1cccc(CN2CCCC3(CCN(c4cc(C)nc(N)n4)C3)C2=O)c1 (centres undefined)	none
CCc1cccc(NC(=S)N(CCC(C)C)C(C)c2cccs2)c1 (centres undefined)	none
CS(=O)(=O)c1ccc(CN2CCC[C@H]2c2nc(-c3ccc(-c4ccncc4)nc3)no2)cc1	none
CCn1c(SC(C)C(=O)Nc2nc(C)c(C)s2)nnc1-c1ccc(F)cc1 (centres undefined)	none
O=C(CSc1ccnc(=O)[nH]1)NCc1ccc(F)cc1	none
CCc1nnc2sc(-c3ccc(CNC(=O)c4ccc(F)cc4)cc3)nn12	none
O=C(CC1CCCC1)N1CCN(c2nc3ccccc3o2)CC1	none
O=C(c1cc[n+]([O-])cc1)N1CCC2(CCCN(Cc3cccc(F)c3F)C2)C1 (centres undefined)	none
Cc1noc(-c2ccc(OCc3ccc(F)cc3)cc2O)c1-c1ccccc1	none
COCCN1C(=O)CS(=O)C12CCN(S(=O)(=O)c1ccccc1)CC2 (centres undefined)	none
CCCCNC(=O)Cc1csc2nc(C)c(-c3cc(C)n(-c4ccccc4CC)n3)c(=O)n12	KDM5B inh 32µM
FC(F)(F)c1cccc(Nc2nc3nonc3nc2Nc2ccc(Cl)cc2)c1	none
Cc1[nH]c2ccccc2c1SCCNC(=O)c1ccccc1F	none
CCOC(=O)c1c(C)[nH]c(C(=O)C(C)N(C)Cc2ccc(F)cc2)c1C (centres undefined)	none
COCc1nncn1C1CCN(S(=O)(=O)c2ccccc2)CC1	none
COCC(=O)Nc1ccc(-c2c(-c3cccc(OC)c3)nn(-c3ccccc3)c2OC(C)=O)cc1	KDM5B inh 28µM
O=C(Nc1nc2ccccc2s1)NC1CC(=O)N(c2cccc(F)c2)C1 (centres undefined)	none
COCCOc1ncccc1-c1noc([C@@H]2CCCN2Cc2cccc(C#N)c2)n1	none
CCN(CC)C(=O)c1ccc(-c2nnc3ccc(NC(=O)C4CC4)cn23)cc1	KDM5B inh 22.4µM
CC(=O)c1ccc(NC(=O)c2sc3nc(N4CCOCC4)c4c(c3c2N)CC(C)(C)OC4)cc1	none
CC(c1c(F)cccc1F)n1cnc2c1c(=O)n(C)c(=O)n2C (centres undefined)	none
Cn1c(=O)[nH]c(=O)c2c1nc(N1CCN(c3cccc(Cl)c3)CC1)n2Cc1ccccc1	none
CN(C)c1ccc(CN(C)C2CCc3ccccc32)cc1 (centres undefined)	none
Cn1ccc2cc(-c3csc(CN4CC(C)(NC(=O)C5CC5)C4)n3)ccc21	none
CCOC(=O)c1ccc(NC(=O)N2CCN(Cc3nc(-c4ccc(C)cc4)oc3C)CC2)cc1	none
Cc1ccc(NCC(O)Cn2c3ccccc3n3c(=O)cc(C)c(C#N)c23)cc1C (centres undefined)	none
CCCCN1CCN(C(=O)c2cn3ccnc(-c4ccccc4)c3n2)CC1	none
COc1ccccc1-c1cc2c(ccn2C)c(C(=O)NCC2CCOCC2)n1	none
CC(C)n1cc(C(=O)N2C[C@@H](CN3CCOCC3)[C@@H](CO)C2)cn1	none
CCOc1ccc(NC(=O)c2cc(=O)c3cc(C)ccc3o2)cc1	none
O=c1c2cc(-c3cccs3)nn2ccn1CC(O)c1cccc(Cl)c1 (centres undefined)	KDM5B inh 20µM
Cc1c(C(=O)c2ccc[nH]2)oc2ccc(Br)cc12	none
O=C(c1nc(-c2ccc(F)cc2)no1)N1CCN(c2ccc(Cl)c(Cl)c2)CC1	none
COc1ccccc1CN[C@H]1Cc2ccc(cc2)Nc2cc(ccc2OC)C[C@H](C(=O)NCc2ccccc2)N(C)C1=O	none
CCNC(=O)c1cccnc1OC1CCN(C(=O)CC)C1 (centres undefined)	none
CC(C)CNc1ccc2c(n1)C(C)(C(=O)N1CCC1)CN(Cc1ccccc1)C2 (centres undefined)	KDM5B inh 28.2µM
O=C(COc1ccccc1F)c1ccc2c(c1)N(CC(=O)N1CCOCC1)C(=O)CO2	none
Cc1cc(C=O)cc(C)c1OCc1ccccn1	none
COCCNc1ncnc2c1CN(C1CCNCC1)C(=O)CN2C	KDM5B inh 50.1µM
CC1=C[C@@H](CNC(=O)c2ccccn2)[C@H](C(C)C)C[C@H]1CC(=O)N1CCCC1	none
C[S+](=O)([O-])c1cccc(-c2nccc3c(=O)cc(N4CCOCC4)oc23)c1	KDM5B inh 28µM
COc1ccc(-c2ccnc(N[C@H]3CO[C@H]4[C@@H]3OC[C@@H]4NS(=O)(=O)c3ccc4ccccc4c3)n2)cc1	none
CC(Oc1ccc(F)cc1)C(=O)N1CCC(c2nc3ccccc3o2)CC1 (centres undefined)	none
CNC(C)c1ccc(Oc2ccccc2)cc1 (centres undefined)	none
Cc1ccc(-c2nnc(C3CN(C(=O)c4ccccc4F)CC34CCOCC4)o2)cc1 (centres undefined)	none
COc1ccc(NC(=O)CCc2cc3ccccc3[nH]c2=O)cc1OC	none
COc1ccc(N2CC(NC(=O)Nc3nc4c(C)cccc4s3)CC2=O)cc1 (centres undefined)	none
COc1ccc2c(c1)c(CN1CCc3nn(C)c(=O)n3CC1)cn2C	KDM5B inh 31.6µM
CNC(C)c1ccc(OC(F)(F)F)cc1 (centres undefined)	none
COc1ccc(NC(=O)Nc2ccc(C)n(CC(=O)N3CCCC(C)C3)c2=O)cc1 (centres undefined)	none
Nc1nc2c(s1)C(c1cccc(F)c1)CC(=O)N2 (centres undefined)	none
COc1ccc(CCNC(=O)Cc2c(C)c3ccc(OC(C)=O)c(OC(C)=O)c3oc2=O)cc1	none
Cc1nc(CN2Cc3nc(-c4cnn(Cc5ccccc5)c4)ccc3OCC2=O)cs1	none
N#C/C(=C/c1ccc(-c2ccccc2)cc1)C(=O)Nc1ccc(N2CCOCC2)cc1	none
COc1ccc(C[C@H](NC(=O)C2=C[C@@H](NC(=O)c3ccc(OC)cc3)[C@@H](O)[C@H](O)C2)C(N)=O)cc1	none
CCCCn1nc(C(=O)N2CCN(c3ccccc3)CC2)c2ccccc2c1=O	none
COCC(=O)N1CCN2C(=O)c3cc(-c4ccc(OC)cc4)ccc3NC(=O)[C@H]2C1	KDM5B inh 31.6µM
COc1ccccc1CNC(=O)Cc1csc2nc(-c3ccccc3)cn12	none
COc1cccc(CN2CCc3nn(C)c(=O)n3CC2)c1OC	none
O=C(Nc1cccc(F)c1)c1ccc2c(c1)OCCO2	none
CC(C)N(Cc1cnn(C)c1)S(=O)(=O)c1ccc(F)c(F)c1	none
COC(=O)c1cccc(NS(=O)(=O)c2c(C)nn(C)c2C)c1	none
COCC(=O)N1CCCN(c2nc3ncccc3o2)CC1	KDM5B inh 28µM
COc1cccc(-c2cc(C(=O)NCCOc3ccccc3)[nH]n2)c1	none
